Most compounds without a hit are left out; they make up all but 4.1% or so of the library.
MEKK2 mut-MEK5 = signal of MEK5 binding to mutant human MEKK2 PB1 domain; bead flow cytometry, Alexa488-MEK5 binding to MEKK2 mutant; percent response, % at 10 µM; 290,000 compounds, 0.35% hits; AID 1530; in the data active = percent response above about 24%, passing the limit was not always enough
Mot1-301 SUMO = SUMOylation pathway inhibition by Mot1-301 growth rescue; S. cerevisiae Mot1-301 growth rescue, ATP luminescence, 38.5C; percent above DMSO median, 100 means doubled; growth rescue, % at 18.8 µM; 320,000 compounds, 1% hits;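 active = every valid replicate shows activation above 250% relative to neutral control wells; inactive = the rest, any valid replicate at or below 250%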
CHT block = inhibitors of human choline transporter CHT; CHT-expressing cells, membrane potential dye, choline response; active compounds read low; Q9GZV3; AID 488975; 310,000 compounds, 0.86% hits; B-score at 10 µM;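 active = B-score over 3 SD under the library average, and starting fluorescence ratio not unusually high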;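 also: choline stimulus applied at its EC90 after an EC20 pre-addition; B-score computed on integrated fluorescence ratio after choline addition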
Target sequence (Q9GZV3 whole entry, looked up): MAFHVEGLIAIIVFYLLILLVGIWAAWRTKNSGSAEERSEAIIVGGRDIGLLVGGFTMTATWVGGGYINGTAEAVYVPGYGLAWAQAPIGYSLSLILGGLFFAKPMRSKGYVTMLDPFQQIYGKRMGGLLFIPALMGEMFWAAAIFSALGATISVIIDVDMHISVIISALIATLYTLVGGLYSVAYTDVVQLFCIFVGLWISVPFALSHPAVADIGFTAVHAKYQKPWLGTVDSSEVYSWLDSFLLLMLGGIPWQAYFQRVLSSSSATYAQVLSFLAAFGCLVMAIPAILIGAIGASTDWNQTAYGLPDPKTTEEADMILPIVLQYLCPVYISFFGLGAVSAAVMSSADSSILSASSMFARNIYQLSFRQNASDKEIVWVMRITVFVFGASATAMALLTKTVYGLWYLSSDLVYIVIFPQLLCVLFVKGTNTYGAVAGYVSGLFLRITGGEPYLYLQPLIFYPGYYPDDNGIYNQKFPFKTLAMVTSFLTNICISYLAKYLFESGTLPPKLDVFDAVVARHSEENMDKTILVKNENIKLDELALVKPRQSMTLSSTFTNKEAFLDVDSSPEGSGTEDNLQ
MEKK2 WT-MEK5 = raises or lowers MEK5 binding to wildtype human MEKK2 PB1 domain. Q9Y2U5. bead flow cytometry, Alexa488-MEK5 binding to MEKK2 WT; actives lie on both sides. binding response (% of control), % at 10 µM. 290,000 compounds, 1.1% hits. AID 1531; in the data active = binding response below about 67% or above about 130%
CHT allo act = human CHT allosteric activation; CHT-expressing cells, membrane potential dye, choline EC20; active compounds read high; LV-AA mutant CHT in HEK293 cells; Q9GZV3; B-score at 10 µM; AID 488977; 310,000 compounds, 0.49% hits;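 active = initial fluorescence not abnormally high and integrated response B-score, plate-corrected, over 3 SD above library mean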
MEKK3 PB1 HTS = modulators (inhibitors or enhancers) of MEK5 binding to human MEKK3 PB1 domain; Q99759; bead-based flow cytometry, Alexa488-MEK5 binding to MEKK3; actives lie on both sides; 0 = blocked by unlabeled MEK5, 100 = vehicle; binding response (% of control), % at 10 µM; 290,000 compounds, 1.4% hits;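 active = binding response more than 3 SD above or below the average of its plate-row segment, actives on both sides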;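 also: Alexa488 bead fluorescence after subtracting the streptavidin-only scavenger bead signal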
CHT inh conf = human CHT inhibition, confirmatory screen; 2,400 compounds, 70% hits; shares compounds with CHT block; CHT-expressing cells, choline membrane potential dye; LV-to-AA substituted CHT, HEK293 cells; CHT activity remaining % of control (active compounds read low), % at 10 µM;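 active = choline transporter activity left, mean of duplicates at 10 µM, below buffer-only control mean minus 3 SD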;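 also: depolarization triggered by choline at its EC90 following an EC20 pre-addition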
HEK293 CHT ctr = activity in parental HEK293 cells lacking CHT. membrane potential ratio readout (active if shifted either direction beyond buffer ±3SD; no single direction) at 10 µM. membrane potential dye, choline response; active = decrease or increase beyond buffer ±3SD. 2,400 compounds, 4% hits. shares compounds with CHT block. AID 493222;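 also: parental cells lack the transporter so any hit is non-specific; ratio is peak minus trough fluorescence over baseline after EC90 choline challenge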
Each line names hits and unclear results; the compound was inactive in the other large screens (follow-up assays come after a bar, where shown).

CC(C)n1c(O)c(N=NC(=O)Cc2csc(N3CCOCC3)n2)c2ccccc21	CHT block -9.4 (no result: MEKK2 mut-MEK5, MEKK2 WT-MEK5, MEKK3 PB1 HTS) | CHT inh conf 24% | HEK293 CHT ctr inactive
Cc1ccc(C)c(Nc2cc(C)nc3ccccc23)c1	none (no result: MEKK2 mut-MEK5, MEKK2 WT-MEK5, MEKK3 PB1 HTS)
COc1ccc(C)cc1NC(=O)CN1CCCN(S(=O)(=O)c2ccc(Br)cc2)CC1	none
COCCN1CCN(c2c(C)c(C)nc3cc(-c4cccc(OC)c4)nn23)CC1	none (no result: MEKK2 mut-MEK5, MEKK2 WT-MEK5, MEKK3 PB1 HTS)
O=C(Nc1ccccc1N1CCOCC1)c1cccc(NS(=O)(=O)c2ccc(F)c(F)c2)c1	CHT block -5.5 | CHT inh conf inactive | HEK293 CHT ctr inactive
COc1ccccc1N1CCN(CCC(=O)Nc2cccc(Cl)c2)CC1	none
CC(C)(C)NC(=O)NCc1cccnc1	none
CC(=O)Oc1cc2c3c(c1)/C(=C1/SC(=S)NC1=O)C(=O)N3C(C)(C)C=C2C	CHT block -6.8 | CHT inh conf 37% | HEK293 CHT ctr inactive
CC1(C)CC(=O)C(N=Nc2ccc(Cl)cc2)=C(O)C1	none
CCOC(=O)CSCc1c(C#N)c2ccccc2n1C	CHT block -6.8 | CHT inh conf inactive | HEK293 CHT ctr inactive
COc1ccc(/C=C2\SC(=S)N(NS(=O)(=O)c3ccccc3)C2=O)c(OC)c1	none
COc1ccc(CCN2CC(C(=O)NCCN3CCOC3=O)CCC2=O)cc1 (configuration not stated)	none
CC(C)(C)S(=O)(=O)/C(C#N)=N/Nc1ccc(Cl)cc1	CHT block -5.5 | CHT inh conf 47% | HEK293 CHT ctr inactive
CC(=O)N(C)c1ccc(NC(=O)C(Sc2ccccc2)c2ccccc2)cc1 (configuration not stated)	CHT block -5.5 | CHT inh conf 65% | HEK293 CHT ctr inactive
COc1ccccc1N=NC1=C(O)CC(C)(C)CC1=O	CHT block -5.5 | CHT inh conf inactive | HEK293 CHT ctr inactive
Cc1[nH]c2ccccc2c1N=Nc1c(C)n(C)n(-c2ccccc2)c1=O	CHT block -13 | CHT inh conf inactive | HEK293 CHT ctr inactive
Cc1onc(-c2ccccc2)c1C(=O)OCC(=O)N(C)c1ccccc1	none (no result: MEKK2 mut-MEK5, CHT block, MEKK2 WT-MEK5, CHT allo act, MEKK3 PB1 HTS)
Cn1c(CN2CCCC2)c(C#N)c2ccccc21	CHT block -5 (no result: Mot1-301 SUMO) | CHT inh conf 71% | HEK293 CHT ctr inactive
CCCCn1c(SCn2nnc3ccccc3c2=O)nc2cc(S(N)(=O)=O)ccc21	CHT block -6.2 | CHT inh conf 49% | HEK293 CHT ctr inactive
C/C(N)=C(/C#N)C(=O)CSc1nnc(Nc2cccc(C)c2C)s1	none
O=C(CN1C(=O)c2ccccc2C1=O)Nc1ccc(Cl)cn1	CHT block -5.1 | CHT inh conf inactive | HEK293 CHT ctr inactive
CC(=O)c1ccc(NC(=S)N(C)C2CCN(C)CC2)cc1	none
CCc1nc2sc3c(c2c(=O)n1CCO)CCC3	none
COc1ccc(OC)c(/C=C2\SC(=S)N(NS(=O)(=O)c3ccccc3)C2=O)c1	CHT block -6.3 | CHT inh conf 57% | HEK293 CHT ctr inactive
O=C(O)/C=C/C(=O)NC1CCC(CC2CCC(NC(=O)/C=C/C(=O)O)CC2)CC1 (configuration not stated)	none
COc1cc(/C(C)=N/NC(=O)Cc2c(C)[nH][nH]c2=O)ccc1O	none
CC(C)CCSc1cc(NCCO)c([N+](=O)[O-])c2nonc12	CHT block -5.8 | CHT inh conf inactive | HEK293 CHT ctr inactive
Cc1noc(C)c1S(=O)(=O)Nc1ccccc1Oc1ccccc1	CHT block -13 | CHT inh conf inactive | HEK293 CHT ctr inactive
COC(=O)c1nc2ccc(N3CCOCC3)cc2c(C)c1C(=O)OC	CHT block -5.7 | CHT inh conf inactive | HEK293 CHT ctr inactive
C=Cn1cc[n+](CC(=O)c2ccc(-c3ccccc3)cc2)c1	CHT block -6.7 | CHT inh conf 60% | HEK293 CHT ctr inactive
c1ccc(SCc2nc3ccccc3[nH]2)cc1	none
COc1ccc(CNC(=O)[C@H](C)NC(=O)N2CCn3c2nc2ccccc23)cc1	CHT block -6 | CHT inh conf 47% | HEK293 CHT ctr inactive
O=C(On1c(-c2ccccc2)nc2ccccc2c1=O)c1ccco1	CHT block -9.7 | CHT inh conf 57% | HEK293 CHT ctr inactive
CC(=O)c1cccc(N(CC(=O)NC2CCCC2)C(=O)c2csnn2)c1	none
CCN(CC)CCSc1nc(O)c(-c2ccccc2)c(=O)n1-c1ccccc1	none
CCN1C(=O)CC(c2ccccc2)CC1=O	none (no result: MEKK2 mut-MEK5, MEKK2 WT-MEK5, MEKK3 PB1 HTS)
Cc1ccccc1S(=O)(=O)Nc1nc2ccccc2nc1N1CCOCC1	none
Cc1noc(C)c1C(=O)Nc1sc(C)c(-c2ccccc2)c1C#N	CHT block -5.2 | CHT inh conf 71% | HEK293 CHT ctr inactive
CCNS(=O)(=O)c1c(C)cc(N2CCCC2=O)cc1C	none
CC(=O)c1ccc(NC(=O)CN2C(=O)/C(=C/C=C/c3ccccc3)SC2=S)cc1	none
Cc1ccc(N(Cc2ccccc2)C(=O)CN2C(=O)NC3(CCCC3)C2=O)cc1	none
N#CC1(C#N)C(c2ccccc2)OC23CCCCCC2C1(C#N)C(=N)O3 (configuration not stated)	none
C=CCNC(=O)c1onc(CSc2ccc(C(C)C)cc2)c1C(=O)O	CHT block -5.2 | CHT inh conf 61% | HEK293 CHT ctr inactive
CCc1c(O)nc(SCc2ccccc2)n(C(C)CC)c1=O (configuration not stated)	CHT block -5.2 | CHT inh conf inactive | HEK293 CHT ctr inactive
O=C(NCCCn1ccnc1)c1cnn2c1NC(c1ccccc1)CC2C(F)(F)F (configuration not stated)	CHT block -14 | CHT inh conf 9.0% | HEK293 CHT ctr inactive
CC(=O)Nc1cc(NC(C)=O)cc(C(=O)OC(C)C(=O)Nc2ccc(S(=O)(=O)N3CCCC3)cc2)c1 (configuration not stated)	CHT block -5 (no result: MEKK2 mut-MEK5, MEKK2 WT-MEK5, MEKK3 PB1 HTS) | CHT inh conf 45% | HEK293 CHT ctr inactive
Nc1ncnc2c1ncn2C1OC(CO)C(O)C1O (configuration not stated)	CHT block -10 | CHT inh conf 37% | HEK293 CHT ctr inactive

Source: PubChem BioAssay (several laboratories)
